Assay results: PubChem BioAssay
Active and inactive are the calls of the source. Unless noted, how the calls were made is not given here.

Assays:
[1] = A549 cell viability effects, profiling panel, calcein-AM fluorescence, 48 h, basal (AID 1162); conditions: higher = more signal; further: test concentration not given here
[2] = adipocyte viability effects, profiling panel, cell-based, 3T3-L1 adipocytes, calcein-AM fluorescence, 48 h, basal (AID 1163); conditions: 3T3-L1 adipocytes viability, higher = more signal; further: test concentration not given here
[3] = HepG2 cell viability effects, profiling panel, calcein-AM fluorescence, 48 h, basal (AID 1164); conditions: higher = more signal; further: test concentration not given here
[4] = MM1S cell viability effects, profiling panel, calcein-AM fluorescence, 48 h, basal (AID 1165); conditions: higher = more signal;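 further: viability of MM1S multiple myeloma cells under basal unstimulated conditions; test concentration not given here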
[5] = basal RPMI8226 viability, no added stimulus, profiling panel, cell-based, calcein-AM fluorescence, 48 h, PK04 Diversity Set (AID 1166); conditions: RPMI8226 myeloma viability, higher = more signal;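 further: cells grown under basal conditions without added stimulus; test concentration not given here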
[6] = basal HepG2 mitochondrial membrane potential changes, profiling panel, cell-based, JC-1 fluorescence, 24 h, 100 nL compound (AID 1167); conditions: higher = more signal; further: test concentration not given here
[7] = basal 3T3-L1 adipocyte mitochondrial potential changes, profiling panel, cell-based, JC-1 fluorescence, 3T3-L1 adipocytes, 24 h, 100 nL compound (AID 1168); conditions: JC-1 mitochondrial fluorescence, higher = more signal, called active from +8 up or from −8 down; further: test concentration not given here
[8] = basal RPMI8226 mitochondrial membrane potential changes, profiling panel, cell-based, JC-1 fluorescence, 24 h, 100 nL compound (AID 1169); conditions: RPMI8226 myeloma, JC-1 mitochondrial potential fluorescence, higher = more signal; further: test concentration not given here
[9] = basal MM1S mitochondrial membrane potential changes, profiling panel, cell-based, JC-1 fluorescence, 24 h, 100 nL compound (AID 1170); conditions: higher = more signal; further: test concentration not given here
[10] = A549 lung cancer cell viability effects, profiling panel, resazurin fluorescence, 24 h, PK04 Diversity Set (AID 1171); conditions: higher = more signal, called active from +8 up or from −8 down; further: test concentration not given here
[11] = HepG2 liver cancer cell viability effects, profiling panel, resazurin fluorescence, 24 h, PK04 Diversity Set (AID 1172); conditions: higher = more signal; further: test concentration not given here
[12] = basal S. cerevisiae growth modulation, no modifier, primary screen, OD600, strain BY4716, 24 h, basal condition (AID 1173); conditions: OD600, 24 h, higher = more signal, called active from +8 up or from −8 down
[13] = MM1S myeloma cell viability, profiling panel, resazurin fluorescence, basal, 24 h, PK04 Diversity Set (AID 1174); conditions: higher = more signal, called active from +8 up or from −8 down;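 further: MM1S multiple myeloma cell line; test concentration not given here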
[14] = target: Dihydroorotate dehydrogenase (quinone), mitochondrial (Plasmodium falciparum (isolate 3D7)) (UniProt Q08210); test: PfDHODH enzyme inhibitors, primary screen, biochemical, C-terminal His tag, absorbance 600 nm (AID 1175); conditions: DCIP absorbance 600 nm, higher = more signal, called active from +8 up or from −8 down;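 further: recombinant parasite enzyme with a five histidine tag at its C terminus; test concentration not given here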
[15] = P. aeruginosa biofilm formation inhibitors, primary screen, strain PAO1, LB-PBS medium, absorbance 600 nm (AID 1176); further: test concentration not given here; conditions: P. aeruginosa PAO1 growth/biofilm, A600, 12 h; higher = more signal
[16] = S. cerevisiae RM11-1a growth modifiers, primary screen, strain RM11-1a, OD600, basal, 24 h (AID 1177); conditions: OD600, 24 h, higher = more signal, called active from +8 up or from −8 down;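 further: cultures grown under basal conditions with no added stressor; test concentration not given here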
[17] = E. coli acrAB mutant growth effects, primary screen, E. coli filamentation inducers, strain DRC39, OD650, 24 h (AID 1178); conditions: higher = more signal, called active from +8 up or from −8 down;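 further: growth measured as culture turbidity by optical density at 650 nm; test concentration not given here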
[18] = E. coli acrAB mutant growth effects, primary screen, E. coli filamentation inducers, strain DRC39, OD650, 48 h (AID 1179);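 further: screen aims at cell division blockers that make cells filament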; conditions: E. coli DRC39 delta-acrAB growth, higher = more signal, called active from +8 up or from −8 down
[19] = RPMI8226 myeloma cell viability, profiling panel, resazurin fluorescence, basal, 24 h, PK04 Diversity Set (AID 1180); conditions: higher = more signal;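 further: RPMI8826 multiple myeloma cell line at 5000 cells per well; test concentration not given here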
[20] = target: E3 ubiquitin-protein ligase XIAP (Homo sapiens) (UniProt P98170); test: XIAP binders, primary screen, biophysical, small-molecule microarray, fluorescence 635 nm (AID 1181); conditions: small-molecule microarray binding, higher = more signal;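 further: score merges 667 nm emission and signal to noise over triplicate slides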
E3 ubiquitin-protein ligase XIAP (Homo sapiens), sequence (P98170 whole entry, looked up): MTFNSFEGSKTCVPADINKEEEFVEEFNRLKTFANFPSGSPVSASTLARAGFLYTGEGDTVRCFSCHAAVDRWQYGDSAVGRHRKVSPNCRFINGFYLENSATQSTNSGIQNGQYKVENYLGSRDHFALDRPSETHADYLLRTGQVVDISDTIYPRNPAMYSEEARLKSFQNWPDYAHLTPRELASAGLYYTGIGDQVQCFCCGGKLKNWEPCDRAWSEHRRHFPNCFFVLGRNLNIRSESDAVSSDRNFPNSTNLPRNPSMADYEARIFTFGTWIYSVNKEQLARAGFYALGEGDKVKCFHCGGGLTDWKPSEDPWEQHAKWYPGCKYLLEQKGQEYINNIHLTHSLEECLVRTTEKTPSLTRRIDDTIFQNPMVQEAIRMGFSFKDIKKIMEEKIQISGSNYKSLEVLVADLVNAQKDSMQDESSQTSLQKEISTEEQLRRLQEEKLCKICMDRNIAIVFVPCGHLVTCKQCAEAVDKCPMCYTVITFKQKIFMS

Dihydroorotate dehydrogenase (quinone), mitochondrial (Plasmodium falciparum (isolate 3D7)), sequence (Q08210 whole entry, looked up): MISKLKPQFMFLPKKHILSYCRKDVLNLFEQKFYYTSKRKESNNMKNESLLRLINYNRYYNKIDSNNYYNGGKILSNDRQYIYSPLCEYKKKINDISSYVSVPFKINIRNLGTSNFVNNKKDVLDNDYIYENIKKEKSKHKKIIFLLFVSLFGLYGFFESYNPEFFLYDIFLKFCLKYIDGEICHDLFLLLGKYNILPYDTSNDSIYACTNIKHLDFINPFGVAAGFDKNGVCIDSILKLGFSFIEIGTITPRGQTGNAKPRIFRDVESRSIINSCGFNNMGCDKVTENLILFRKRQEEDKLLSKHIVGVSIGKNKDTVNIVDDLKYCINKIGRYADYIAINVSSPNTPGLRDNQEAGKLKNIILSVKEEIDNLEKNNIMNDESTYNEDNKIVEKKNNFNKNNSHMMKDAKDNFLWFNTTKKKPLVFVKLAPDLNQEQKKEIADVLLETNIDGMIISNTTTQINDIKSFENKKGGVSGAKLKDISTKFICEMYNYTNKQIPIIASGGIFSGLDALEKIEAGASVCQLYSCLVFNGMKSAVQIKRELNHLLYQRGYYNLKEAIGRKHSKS

Row | SMILES | z-score [1] | z-score [2] | z-score [3] | z-score [4] | z-score [5] | z-score [6] | z-score [7] | z-score [8] | z-score [9] | z-score [10] | z-score [11] | z-score [12] | z-score [13] | composite z-score [14] | z-score [15] | z-score [16] | z-score [17] | z-score [18] | z-score [19] | composite z-score [20]
1 | C=CCC(OC(C)=O)[C@@H]1[C@@H](N(Cc2cccc3ccccc23)C(=O)c2ccc(C)cc2)c2cc(OCCCO)ccc2N1C(=O)c1ccc2ccccc2c1 (stereo not given in full) | 0.93 | 1.08 | 2.15 | 0.577 | 0.12 | 2.37 | 0.658 (inactive) | 0.102 | -0.796 | 0.912 (inactive) | 0.924 | -0.0786 (inactive) | 1.27 (inactive) | -1.86 (inactive) | 0.101 (inactive) | -1.7 (inactive) | 1.24 (inactive) | 1.8 (inactive) | 1.04 | -0.152
2 | COC(=O)C(CC#Cc1ccc2c(c1)[C@]1(C(=O)N2)[C@H](C(=O)N2CCc3cc(OC)c(OC)cc3C2)[C@H]2C(=O)O[C@H](c3ccccc3)[C@H](c3ccccc3)N2[C@@H]1c1ccc(O)cc1)C(=O)OC | -0.703 | 1.08 | 0.613 | -0.993 | -3.27 | -1.81 | 0.604 (inactive) | -0.606 | 0.567 | -0.216 (inactive) | -0.555 | 1.8 (inactive) | 1.26 (inactive) | -22.8 (active) | 3.04 (inactive) | 3.33 (inactive) | 0.414 (inactive) | 0.356 (inactive) | -0.14 | -0.167
3 | [N-]=[N+]=NCc1ccccc1C[C@@]1(C(=O)NCCN2CCOCC2)N=C(c2ccc(OCCCO)cc2)O[C@@H]1c1ccccc1CN=[N+]=[N-] | -0.628 | 0.671 | -0.399 | -2.59 | -2.77 | 0.787 | 0.0123 (inactive) | -1.06 | -0.797 | -1.13 (inactive) | -0.709 | 0.326 (inactive) | -0.982 (inactive) | 1.06 (inactive) | 1.13 (inactive) | 1.15 (inactive) | 0.585 (inactive) | 0.239 (inactive) | -0.971 | 0.0905
4 | COC(=O)c1ccc(OC)c(/C=C\CC(CCc2ccccc2)OC(=O)c2ccncc2)c1 (stereo not given) | -0.568 | 0.115 | -0.457 | -2.19 | -2.2 | -1.28 | -1.32 (inactive) | -0.745 | 0.256 | 2.06 (inactive) | 0.263 | 0.0069 (inactive) | 0.472 (inactive) | -3.1 (inactive) | 0.0619 (inactive) | -0.0204 (inactive) | 0.0514 (inactive) | -0.379 (inactive) | 1.24 | 2.62
5 | CC(C)(C)OC(=O)CC[C@@]1(C(=O)N2CCCCC2)N=C(c2ccc(OCCCO)cc2)O[C@@H]1c1ccccc1N=[N+]=[N-] | 0.611 | -0.351 | 0.733 | -0.993 | -2.16 | 1.52 | 3.17 (inactive) | -1.1 | -0.993 | -0.328 (inactive) | -0.254 | 0.601 (inactive) | -1.73 (inactive) | 0.27 (inactive) | -0.279 (inactive) | 0.879 (inactive) | 0.264 (inactive) | 1.36 (inactive) | -0.408 | -0.0474
6 | COC(=O)[C@]1(Cc2ccccc2CN=[N+]=[N-])N=C(c2ccc(OCCCO)cc2)O[C@@H]1c1ccccc1CN=[N+]=[N-] | -3.46 | 0.766 | -4.79 | -3.67 | -4.08 | 0.344 | 0.24 (inactive) | -1.07 | -2.47 | -3.05 (inactive) | -1.27 | 0.803 (inactive) | -3.36 (inactive) | 1.36 (inactive) | 3.93 (inactive) | 2.92 (inactive) | 2.1 (inactive) | 1.6 (inactive) | -4.23 | -0.0025
7 | CC(C)=CCCC(C)=CC(O)C1C=CC2C(=O)N(c3ccccc3)C(=O)C2N1Nc1ccc([N+](=O)[O-])cc1 (stereo not given) | -0.498 | 0.701 | -0.0971 | -1.2 | -0.186 | -1.07 | -1.44 (inactive) | 0.417 | 1.41 | -0.214 (inactive) | -0.674 | -1.14 (inactive) | -0.753 (inactive) | -0.697 (inactive) | 0.492 (inactive) | -0.853 (inactive) | -1.49 (inactive) | -1.43 (inactive) | -0.276 | 0.0817
8 | [N-]=[N+]=Nc1ccccc1[C@H]1OC(c2ccc(OCCCO)cc2)=N[C@@]1(Cc1ccccc1)C(=O)NCc1ccccc1 | -1.16 | 0.491 | -1.07 | -1.04 | -3.84 | 0.671 | -1.17 (inactive) | -1.16 | -2.17 | -1.56 (inactive) | -0.171 | -1.95 (inactive) | -3.89 (inactive) | 0.928 (inactive) | 0.124 (inactive) | -0.947 (inactive) | 2.01 (inactive) | 1.76 (inactive) | -3.99 | 0.0917
